Results taken from PubChem BioAssay (NCATS).
Records with an inconclusive call do not appear. Entries that show only a call come without a potency. Activity calls are given as the source filed them. The call rests on the fitted dose curve; in most records, active means well fitted inhibition curve with a large enough effect; inconclusive means small, poorly fitted or top-dose-only effect; inactive means flat fitted curve, though single readings scatter.

Target: Voltage-gated inwardly rectifying potassium channel KCNH2 (Homo sapiens) (UniProt Q12809)
Sequence (Q12809 whole entry, looked up): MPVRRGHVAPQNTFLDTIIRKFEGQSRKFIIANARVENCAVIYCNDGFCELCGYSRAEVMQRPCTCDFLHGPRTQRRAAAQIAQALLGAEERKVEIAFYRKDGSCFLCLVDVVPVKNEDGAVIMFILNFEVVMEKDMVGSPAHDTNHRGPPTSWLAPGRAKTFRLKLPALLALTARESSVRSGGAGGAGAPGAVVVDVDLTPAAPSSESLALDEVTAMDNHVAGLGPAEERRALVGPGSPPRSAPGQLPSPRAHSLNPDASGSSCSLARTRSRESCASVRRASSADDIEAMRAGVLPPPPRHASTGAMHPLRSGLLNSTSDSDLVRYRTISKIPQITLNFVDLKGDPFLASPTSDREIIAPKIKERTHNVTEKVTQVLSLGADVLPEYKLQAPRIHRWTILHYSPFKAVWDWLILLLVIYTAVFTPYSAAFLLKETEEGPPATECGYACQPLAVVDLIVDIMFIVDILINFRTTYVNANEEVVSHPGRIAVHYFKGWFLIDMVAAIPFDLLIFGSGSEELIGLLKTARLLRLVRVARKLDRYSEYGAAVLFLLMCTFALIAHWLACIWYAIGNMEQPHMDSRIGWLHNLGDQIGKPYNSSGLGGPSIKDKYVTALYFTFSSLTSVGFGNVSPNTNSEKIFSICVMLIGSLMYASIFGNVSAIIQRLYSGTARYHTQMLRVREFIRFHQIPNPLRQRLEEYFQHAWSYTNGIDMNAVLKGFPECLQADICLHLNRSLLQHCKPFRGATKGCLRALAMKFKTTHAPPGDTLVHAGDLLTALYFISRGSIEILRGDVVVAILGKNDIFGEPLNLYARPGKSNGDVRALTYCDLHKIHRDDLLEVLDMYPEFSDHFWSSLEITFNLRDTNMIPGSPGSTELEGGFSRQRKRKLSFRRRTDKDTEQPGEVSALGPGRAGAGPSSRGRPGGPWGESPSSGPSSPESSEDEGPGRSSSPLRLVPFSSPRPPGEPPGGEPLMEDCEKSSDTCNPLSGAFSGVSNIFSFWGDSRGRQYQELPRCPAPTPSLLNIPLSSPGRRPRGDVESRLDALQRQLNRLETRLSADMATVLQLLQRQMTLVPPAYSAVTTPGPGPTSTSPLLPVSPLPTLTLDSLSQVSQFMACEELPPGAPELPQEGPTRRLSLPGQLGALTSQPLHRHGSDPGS
Assay: qHTS Assay for Small Molecule Inhibitors of the Human hERG Channel Activity (AID 588834);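 further: lower thallium flux fluorescence means stronger hERG block; nearly all actives have a fitted effect of over 50% in size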
Conditions: U2OS BacMam hERG, FluxOR thallium flux fluorescence; series mostly up to 46.1 µM
Method in brief: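 hERG-BacMam U2OS, 2000 cells/well; 0.7X FluxOR loading 1 hr RT dark; cpd ~10 min 37 °C; stim buffer; FDSS fluorescence 2 min @ 1 s; AC50 Hill fit.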
Potency means the concentration at half of the fitted maximal effect.

Question: How did the Potency turn out when COc1ccc(C(=O)CCC(=O)O)c2ccccc12 was run?
Answer: inactive

Question: With O=C1C2CC3CC1CC(O)(C3)C2 as the compound, how does the Potency read?
Answer: inactive

Question: Which Potency does the source give for O=C1c2c(O)cccc2[C@H]([C@@H]2O[C@H](CO)[C@@H](O)[C@H](O)[C@H]2O)c2cc(CO)cc(O)c21 here?
Answer: inactive

Question: O=C(O)CN(CC(=O)O)CC1=CC2C(=CC1=O)Oc1cc(O)c(CN(CC(=O)O)CC(=O)O)cc1C21OC(=O)c2ccccc21 (stereo not given) was tested. Which Potency did it give?
Answer: 0.891 µM (active)

Question: Which Potency does the source give for CN1CCN(C(c2ccccc2)c2ccc(Cl)cc2)CC1 (stereo not given) here?
Answer: 5.62 µM (active)

Question: With CC(C)[C@@H]1CC[C@@H](C)C[C@H]1OC(=O)c1ccccc1O as the compound, how does the Potency read?
Answer: inactive

Question: For CC(C)Cc1ccc([C@@H](C)C(=O)NS(C)(=O)=O)cc1, which Potency is on record?
Answer: inactive

Question: With NC[C@@H]1O[C@H](O[C@H]2[C@@H](O)[C@H](O[C@@H]3[C@@H](O)[C@H](N)C[C@H](N)[C@H]3O[C@H]3O[C@H](CO)[C@@H](O)[C@H](O)[C@H]3N)O[C@@H]2CO)[C@H](N)[C@@H](O)[C@@H]1O as the compound, how does the Potency read?
Answer: inactive

Question: How did the Potency turn out when O=C1CCC(c2ccccc2)(C2CCN(Cc3ccccc3)CC2)C(=O)N1 (stereo not given) was run?
Answer: 14.1 µM (active)

Question: COC(=O)C(CN)c1c[nH]c2ccc(OC)cc12 (stereo not given) was tested. Which Potency did it give?
Answer: inactive

Question: With O=C(Nc1ccc(O)cc1)c1ccccc1O as the compound, how does the Potency read?
Answer: inactive

Question: O=C(c1cc2ccccc2o1)N1CCN(Cc2ccccc2)CC1 was tested. Which Potency did it give?
Answer: inactive

Question: Which Potency does the source give for Cc1ncc(COP(=O)(O)O)c(CN)c1O here?
Answer: inactive

Question: CCCCCCCCCc1ccc(OCCOCCO)cc1 was tested. Which Potency did it give?
Answer: 14.1 µM (active)

Question: With CO/N=C(\C(=O)N[C@@H]1C(=O)N2C(C(=O)O)=C(CSc3nc(C)c(CC(=O)O)s3)CS[C@H]12)c1csc(N)n1 as the compound, how does the Potency read?
Answer: inactive
